Beta cell apopt – inhibitors of cytokine-induced beta cell apoptosis, primary screen, luminescence; hit rate 0.8% among 300,000; AID 435005, 2010; INS-1E cytokine-induced death, ATP luminescence, 48 h; percent of positive-control rescue, neutral wells zero; protection from apoptosis, % (test concentration not listed);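 active = Every replicate reaches about 75%, or at least half do and their mean reaches it too, limit read from the data; inconclusive = At least half of replicates reach the limit but their mean does not; inactive = Under half of replicates reach the limit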;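 also: 0% = cytokine-treated negative control wells and 100% = positive control rescue; higher means more ATP so stronger rescue from cytokine killing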
Mdm2-MdmX inh – inhibitors of human Mdm2-MdmX association, primary screen, cell-based, luminescence, split luciferase, SaOS-2, uHTS; hit rate 3% among 330,000; inhibition, % at 8 µM; SaOS-2 split-luciferase Mdm2/MdmX complementation; AID 485346, 2010;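 active = inhibition of at least 50% at 8 µM in the primary screen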
Target sequence (O15151 whole entry, looked up): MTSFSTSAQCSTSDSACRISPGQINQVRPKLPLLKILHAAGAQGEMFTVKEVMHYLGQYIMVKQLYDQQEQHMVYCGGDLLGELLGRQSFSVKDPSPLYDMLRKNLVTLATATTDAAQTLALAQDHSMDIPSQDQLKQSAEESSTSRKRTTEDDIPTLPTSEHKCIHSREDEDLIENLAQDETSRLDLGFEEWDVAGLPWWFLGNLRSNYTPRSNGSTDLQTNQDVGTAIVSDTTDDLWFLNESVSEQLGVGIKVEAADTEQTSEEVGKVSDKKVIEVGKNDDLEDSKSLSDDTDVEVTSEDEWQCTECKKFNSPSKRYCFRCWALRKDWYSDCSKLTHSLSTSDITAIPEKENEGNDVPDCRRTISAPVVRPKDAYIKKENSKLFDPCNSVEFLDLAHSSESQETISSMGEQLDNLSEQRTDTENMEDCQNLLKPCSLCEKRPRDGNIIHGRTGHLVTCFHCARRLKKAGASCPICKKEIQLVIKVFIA
Target sequence (Q00987 whole entry, looked up): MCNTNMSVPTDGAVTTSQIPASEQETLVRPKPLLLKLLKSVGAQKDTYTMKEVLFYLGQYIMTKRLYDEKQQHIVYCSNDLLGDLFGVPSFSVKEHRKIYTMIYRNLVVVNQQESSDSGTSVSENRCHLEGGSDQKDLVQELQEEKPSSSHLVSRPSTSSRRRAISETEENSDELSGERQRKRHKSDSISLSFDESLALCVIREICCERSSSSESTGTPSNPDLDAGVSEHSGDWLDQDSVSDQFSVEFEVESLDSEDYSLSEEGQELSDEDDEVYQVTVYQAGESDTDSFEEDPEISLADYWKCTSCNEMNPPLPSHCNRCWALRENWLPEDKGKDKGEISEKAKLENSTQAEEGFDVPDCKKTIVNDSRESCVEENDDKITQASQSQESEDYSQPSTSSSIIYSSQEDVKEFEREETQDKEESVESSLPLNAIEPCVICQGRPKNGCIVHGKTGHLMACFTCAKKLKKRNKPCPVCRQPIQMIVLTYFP
Gli-Sufu block – Gli-Sufu pathway antagonists, primary screen, luciferase luminescence, Sufu-KO-LIGHT cells, uHTS | Sufu-KO-LIGHT fibroblasts, Gli luciferase reporter luminescence | inhibition, % at 5 µM | hit rate 0.74% among 340,000 | AID 588413, 2011;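 active = inhibition above about 55%, limit read from the data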;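 also: 0% = DMSO-treated cells and 100% = wells with medium but no cells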
Shn3 3UTR inh – reduction of Shn3 3'UTR firefly luciferase signal, primary screen, Schnurri-3 inhibitor project, cell-based, Clone20 osteoblasts, set 2; Clone20 osteoblast Shn3 3'UTR firefly luciferase, 24 h; inhibition, % at 12.5 µM; hit rate 0.52% among 360,000; AID 588674, 2011;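 active = mean inhibition of at least 75% with every replicate also reaching 75%; inconclusive = mean inhibition at least 75% but some replicate below; inactive = mean inhibition below 75%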;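 also: 0% = median of neutral control wells and 100% = pilot-screen positive control compound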
PAX8 reporter – inhibitors of PAX8-driven TPO luciferase reporter, primary screen, RMG-I cells, single concentration; AID 652154, 2013; inhibition, % at 12.6 µM; SteadyGlo, 24 h; hit rate 1.2% among 360,000;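 active = mean replicate inhibition at least 60% with every replicate also reaching 60%; inconclusive = only one of the two criteria is met; inactive = mean below 60% and not all replicates reaching 60%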;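 also: luciferase light reporting Pax8 driven TPO promoter activity; plate controls were median of neutral control wells for no effect and mitoxantrone controls for full effect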
CSC inhib – cancer stem cell viability inhibitors, primary screen, luminescence | cancer stem cell-like cells viability | inhibition, % at 7.5 µM | hit rate 1.1% among 300,000 | AID 2717, 2010; in the data active = inhibition above about 75%; inconclusive = no clear call, values can overlap the other calls; tested in HMLE shEcad cells
Mdm2-MdmX conf – Mdm2-MdmX complex disruptors, retested hits, confirmation, luminescence, single concentration. hit rate 55% among 10,000. Mdm2-MdmX binding, luminescent assay. inhibition, % at 8 µM. shares compounds with Mdm2-MdmX inh; in the data active = inhibition above about 40%
Full FLuc ctr – full-length luciferase signal inhibition, confirmation, counter-screen for Mdm2/MdmX interaction inhibitor project, cell-based, single concentration, SaOS-2. SaOS-2 full-length luciferase counterscreen, luminescence. inhibition, % at 8 µM. shares compounds with Mdm2-MdmX inh. AID 504607, 2011. hit rate 77% among 6,200;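 active = mean inhibition at 8 µM reaching about 37%, which flags the compound as non-specific, limit read from the data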;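 also: p53-null SaOS-2 cells with luciferase driven by a doxycycline-inducible promoter; compound on cells about two nights before reading with doxycycline added after day one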
* = called active by the depositor; ? = inconclusive; . = no result given; + = active, no number. Only some compounds are listed: those with a hit (about 4% of all), similar ones and a draw of the others.

SMILES	Beta cell apopt	Mdm2-MdmX inh	Gli-Sufu block	Shn3 3UTR inh	PAX8 reporter	CSC inhib	Mdm2-MdmX conf	Full FLuc ctr
Cc1ccc(S(=O)(=O)c2c(C)nn(C(C)(C)C)c2OC(=O)c2ccc(Br)o2)cc1	-12	89*	7	74	.	91*	60*	29
COc1cccc(C(=O)N/N=C(/c2ccccc2)c2ccccn2)c1	101*	84*	81*	79	65*	20	79*	39*
COC(=O)c1cn(C(=O)c2ccc(C)cc2C)c2ccccc12	28	61*	-4	19	40	62	53*	56*
CCOc1cccc2sc(N(CCCN(C)C)C(=O)c3ccc(S(=O)(=O)N(C)Cc4ccccc4)cc3)nc12	-1	74*	26	50	5	12	38	60*
CC1CCc2nc(NC(=O)C3COc4ccccc4O3)sc2C1 (stereo unspecified)	11	52*	-10	32	6	18	77*	+
Cc1noc(C)c1S(=O)(=O)N(C)C[C@@H]1Oc2ccc(NC(=O)NC3CCCCC3)cc2CC(=O)N([C@@H](C)CO)C[C@H]1C	.	.	.	.	21	.	.	.
O=C(N[C@@H]1CC[C@@H](CC(=O)N2CCc3ccccc3C2)O[C@@H]1CO)C1CC1	.	.	.	.	13	.	.	.
CC(/C=N/NC(=O)c1cc(-c2ccc(Cl)cc2)nc2ccccc12)=C\c1ccco1	34	66*	-19	2	87*	14	0	.
C[C@H](CO)N1C[C@H](C)[C@@H](CN(C)S(=O)(=O)c2ccccc2)Oc2ccc(NC(=O)Nc3ccc(C(F)(F)F)cc3)cc2CC1=O	.	.	.	.	56	.	.	.
O=C(NNC(=O)c1cc2cc3ccccc3nc2s1)c1cccc(Cl)c1	-2	57*	-8	-4	.	-3	36	109*
COCCn1c(C)cc(C(=O)CSc2nnc(C)s2)c1C	-5	52*	19	70	75*	-23	62*	48*
CCCNC(=O)N1C[C@H]2[C@@H](c3ccccc31)[C@H](CO)N2Cc1cc(F)ccc1F	.	.	.	.	9	.	.	.
COc1cc(-c2cccc([C@H]3[C@@H]4C=CC[C@@H](C)[C@@H]4C(=O)N3Cc3ccccc3)c2)cc(OC)c1OC	.	83*	6	17	22	.	35	.
COC(=O)[C@@]12CCCN1[C@H](c1ccc(-c3ccc(F)cc3)cc1)[C@H]1C(=O)N(C)C(=O)[C@H]12	0	26	1	-1	7	7	.	.
CCOC(=O)c1nccnc1C(=O)Nc1cccc(C(F)(F)F)c1	-11	9	26	10	-10	-7	.	.
O=C1NC[C@@H](c2ccccc2)OC(=O)[C@@H](Cc2ccc(F)cc2)CC/C=C/C[C@H]1CC(=O)N(CCO)Cc1ccccc1	9	62*	-6	-8	33	18	47*	53*
O=C(C[C@@H]1CC[C@H](NC(=O)Nc2ccccc2)[C@@H](CO)O1)NCc1cccc(F)c1	.	.	.	.	-27	.	.	.
O=C(C[C@@H]1C=C[C@H](NC(=O)Nc2ccc3c(c2)OCO3)[C@@H](CO)O1)NCc1ccc(F)cc1	.	.	.	.	-11	.	.	.
Cc1cc2c(c(/C=C/C(=O)c3ccccc3)c1)OC1(C=C2)Oc2ccccc2C(=O)N1C (stereo unspecified)	-5	91*	8	93*	11	138*	83*	48*
Cc1cccc(N2CN(Cc3ccco3)CNC2=S)c1C	-12	19	16	5	-7	-7	.	.
COc1cc2c(C#N)c(N3CCN(C)CC3)nc(N)c2c(N)n1	0	-13	.	28	.	-4	.	.
COc1cccc(/C=N/NC(=O)c2cc(-c3ccccn3)nc3ccccc23)c1O	93*	76*	45	?	68*	17	60*	40*
CO[C@H]1CN(C)C(=O)c2ccc(NC(=O)Nc3ccc4c(c3)OCO4)cc2OC[C@H](C)NC[C@@H]1C	.	.	.	.	-28	.	.	.
Cn1c(=O)oc2cc(S(=O)(=O)N3CCc4ccccc43)ccc21	-1	12	7	7	0	11	.	.
COc1ccc(C(=O)N(C)CCCC2CCCC2)cc1OC1CCN(C(C)=O)CC1	-2	2	10	5	0	22	.	.
SMILES	Beta cell apopt	Mdm2-MdmX inh	Gli-Sufu block	Shn3 3UTR inh	PAX8 reporter	CSC inhib	Mdm2-MdmX conf	Full FLuc ctr
C[C@H](CO)N1C[C@H](C)[C@H](CN(C)Cc2ccccc2)Oc2ccc(NC(=O)Nc3ccc(F)cc3)cc2C1=O	7	65*	-28	-10	-6	17	27	.
c1cncc(-c2ccc3ncnc(NCc4ccc5c(c4)OCO5)c3c2)c1	-2	42	-2	6	-31	.	.	.
O=C(C1CC1)N1CC[C@@H]2[C@H]1c1cc(C#Cc3ccccc3F)ccc1N[C@@H]2CO	.	.	.	.	-19	.	.	.
O=C(Nc1cc(Cl)ccc1Cl)c1cc(-c2ccco2)on1	-3	62*	2	-23	-1	-5	12	.
COc1ccc(OCC(=O)NCCc2c[nH]c3ccccc23)cc1	-3	7	-12	52	19	16	.	.
CC(=O)c1c(C)[nH]c(C(=O)CSc2ncnc3sc(-c4ccccc4)cc23)c1C	.	51*	39	68	10	-17	6	.
CSc1c(CC(=O)Nc2ccccc2Cl)n(Cc2ccccc2)c2ccccc12	0	58*	8	18	.	9	8	.
CSc1c(CC(=O)Nc2ccccc2)n(Cc2ccccc2)c2ccccc12	8	60*	12	19	2	-6	7	.
O=C(CSc1nc2nc(-c3cccs3)cc(C(F)(F)F)c2c(=O)[nH]1)Nc1ccc(F)c(F)c1	25	74*	-2	-3	14	104*	46*	80*
COC(=O)c1ccccc1NC(=O)c1ccc(-c2ccc(Br)cc2)o1	10	58*	27	-4	.	6	62*	152*
N#CC(C#N)=c1ccc2c(c1)N1C3=C(CCCC3)CC3CCCCC31N=2 (stereo unspecified)	26	67*	28	9	.	19	46*	38*
COc1ccc2c3c([nH]c2c1)[C@H](CO)N(Cc1ccccc1F)CC31CCN(C(=O)C2CCC2)CC1	.	.	.	.	12	.	.	.
CCC(=O)Nc1ccc2c(c1)C(=O)N(C)[C@H]1CC[C@H](CC(=O)NCCc3ccccc3)O[C@@H]1CO2	.	.	.	.	-4	.	.	.
CS(=O)(=O)c1ccc2nc(NC(=O)CCS(=O)(=O)c3ccccc3)sc2c1	-5	78*	-2	10	18	29	73*	84*
COc1cc2sc(NC(=O)c3ccco3)nc2cc1Cl	0	64*	-69	-29	-181	21	-56	.
COc1ccccc1C(=O)N(CCC1CCCN1C)c1nc2ccccc2s1 (stereo unspecified)	4	82*	4	31	-104	9	79*	106*

Assay outcomes from PubChem.
